Shown are actives, neighbours in structure and some others; about 0.78% of the full set was active somewhere.
PolyA inhibitor = polyadenylation inhibitors in yeast reporter cells, primary screen, luminescence, S. cerevisiae; S. cerevisiae SKY197-pL101 polyadenylation reporter, beta-gal luminescence; efflux-impaired pdr1/pdr3 knockout yeast; score 100 = 6 SD above DMSO; activity score, % at 12 µM; 300,000 tested, 0.02% active;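 active means lowest replicate activity score at least 50, where 100 means six control SD above control mean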;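 further: yeast exposed to compound for 9 h at 30 °C; higher score means more reporter readthrough which indicates perturbed polyadenylation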
V-ATPase pH = regulators of yeast V-ATPase proton pumping, primary screen, pHLuorin cytosolic pH fluorescence; AID 504577, 2011; response, % at 10 µM; 350,000 tested, 0.37% active; S. cerevisiae; in the data active means response mostly above about 7.3%, no sharp cut-off; inactive means mostly below about 5.4%; further: actives read high
PKA-R2B activ = activators of PKA-R2B holoenzyme, primary screen, biochemical, fluorescence polarization, Cy5-IP20, human | PKA-R2B holoenzyme dissociation; R2B truncated from residue 108, S112A mutant; 0% DMSO only, 100% 113 µM cGMP | activation, % at 11.4 µM | 340,000 tested, 0.079% active | cAMP-dependent protein kinase catalytic subunit beta (Homo sapiens) + cAMP-dependent …;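 active means activation above a cutoff set at the mean over all compounds plus 3 SD, cut at about 18% in these data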;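 further: higher means more holoenzyme dissociation and a rise in polarization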
CR mimetic SO = reduction of superoxide in aged yeast, primary screen, HTS; AID 2690, 2010; S. cerevisiae aged cells, superoxide DHE fluorescence; active compounds read low; 330,000 tested, 0.18% active; superoxide response (% of plate mean), % at 10 µM;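 active means superoxide response under a set limit, about three screen SD below normal, cut at about 65% in these data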;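 further: yeast aged for seven days with compound at 30 °C before DHE staining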
JMJD2C inh = inhibitors of GASC-1 histone demethylase, primary screen, biochemical, fluorescence, DELFIA europium; Lysine-specific demethylase 4C (Homo sapiens), Q9H3R0; GST-JMJD2C(1-420) H3K9me3 demethylation; inhibition, % at 2.35 µM; 330,000 tested, 0.069% active; AID 2099, 2009;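 active means more than half of a compound's replicate wells show inhibition beyond 50%, single wells judged on their own value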;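 further: signal counts dimethyl H3K9 product captured on neutravidin plate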
PKA-R1A act = activators of PKA-R1A holoenzyme, primary screen, biochemical, fluorescence polarization, Cy5-IP20, bovine R1A, mouse PKAc | PKA-R1A dissociation; scaled: DMSO 0%, 113 µM cGMP 100% | activation, % at 11.4 µM | 340,000 tested, 0.083% active | AID 504707, 2011;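 active means percent activation above the mean of all tested compounds plus 3 SD, cut at about 19% in these data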;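 further: higher means more PKAc released from R1A so a rise in polarization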
R1A FP artifact = FP signal interference without PKA proteins, confirmation, artefact control for PKA-R1A activator project, biochemical, fluorescence polarization, triplicate; activation, % at 11.4 µM; shares compounds with PKA-R1A act; 280 tested, 7% active; Cy5-IP20 peptide alone, fluorescence polarization artifact counterscreen;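 active means mean activation over triplicate runs exceeds the adjusted cutoff derived for the parent primary screen, cut at about 19% in these data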;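 further: no PKA protein present so any polarization rise reflects compound interference; higher means stronger polarization artifact and likely false positive in parent screen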
PKA-R1A act conf = activators of PKA-R1A holoenzyme, confirmation, biochemical, fluorescence polarization, Cy5-IP20, triplicate | shares compounds with PKA-R1A act | PKA-R1A holoenzyme dissociation | activation, % at 11.4 µM | 280 tested, 9% active | AID 504800, 2011;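 active means mean activation over replicate wells exceeds the adjusted hit threshold taken from the earlier primary screen, cut at about 20% in these data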
Target sequence (P00514 whole entry, looked up): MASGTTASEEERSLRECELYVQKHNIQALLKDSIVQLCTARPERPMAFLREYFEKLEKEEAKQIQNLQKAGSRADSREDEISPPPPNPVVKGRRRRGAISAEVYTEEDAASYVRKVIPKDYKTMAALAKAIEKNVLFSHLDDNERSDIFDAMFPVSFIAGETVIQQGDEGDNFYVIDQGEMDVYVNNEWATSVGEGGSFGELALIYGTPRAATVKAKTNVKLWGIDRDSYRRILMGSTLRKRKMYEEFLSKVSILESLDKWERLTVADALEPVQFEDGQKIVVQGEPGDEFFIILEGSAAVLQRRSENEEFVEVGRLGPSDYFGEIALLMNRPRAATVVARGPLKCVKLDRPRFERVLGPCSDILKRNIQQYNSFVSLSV
Hits are given with their value; 0 = inactive; - = not tested or not shown.

SMILES	PolyA inhibitor	V-ATPase pH	PKA-R2B activ	CR mimetic SO	JMJD2C inh	PKA-R1A act	R1A FP artifact	PKA-R1A act conf
CC(=O)O[C@H]1C[C@@H]2CC[C@@H]3[C@H](CC[C@@]4(C)[C@H]3C[C@H]([N+]3(C)CCCCC3)[C@@H]4OC(C)=O)[C@@]2(C)C[C@@H]1[N+]1(C)CCCCC1	-	0	0	0	-	0	-	-
OCC[C@H]1C[C@@H](O)[C@H](O)[C@@]2(OCc3ccccc32)O1	-	0	0	-	0	0	-	-
CCCC(=O)Nc1nnc(SCC(=O)N2CCCCC2)s1	0	0	0	0	0	19	0	0
Cc1cc(C)n(C(=O)COc2ccccc2[N+](=O)[O-])n1	0	0	0	0	0	0	-	-
CN(C)c1ccc(Cc2ccc(N(C)C)cc2)cc1	-	0	0	-	-	21	0	0
CC(C)N(CC(=O)Nc1ccc(Cl)cc1C(F)(F)F)C(=O)CCl	0	0	0	0	0	19	0	0
O=C(O)CSc1cccc[n+]1[O-]	0	0	0	0	0	0	-	-
O=C(COc1ccccc1Cl)NCCc1ccc2c(c1)OCCO2	0	0	0	0	0	21	0	0
COc1cccc(-c2cc(-c3cccnc3)nc(N)c2C#N)c1	0	0	0	0	0	0	-	-
CC(C)(C)C(=O)NCc1ccc(C(=O)CSc2nnc(C3CC3)n2C2CC2)s1	-	0	0	0	0	20	0	0
Cc1ccc(NC(=O)C2CC(=O)n3c(nc4ccccc43)N2)cc1C (stereo not given)	0	0	0	0	0	19	0	0
Cc1ccccc1CC(=O)N1CC(C)OC(C)C1 (stereo not given)	0	0	0	0	0	0	-	-
Cc1ccc(S(=O)(=O)NC2CC(C)(C)NC(C)(C)C2)cc1C	0	0	0	0	0	19	0	0
O=C(Nc1ccc(N2CCN(c3ccc(O)cc3)CC2)cc1)Oc1ccccc1	0	0	0	0	0	20	0	0
COc1ccc(NC(=O)/C(=C\c2ccc(F)cc2)NC(=O)c2ccco2)cc1	0	0	0	0	0	0	-	-
CCOC(=O)c1cc(C)sc1NC(=O)c1ccc(Cl)s1	0	0	0	0	0	20	0	0
COc1cccc(C(=O)Nc2nnc(SCC(=O)Nc3ccc(NC(C)=O)cc3)s2)c1	0	0	0	0	0	20	0	0
CCCCNC(=O)CCn1c(=O)c2ccccc2n(Cc2ccc(F)cc2)c1=O	0	0	0	0	0	22	0	0
COc1cccc(C2C(C(N)=O)=C(C)Nc3nc(-c4ccccc4Cl)nn32)c1 (stereo not given)	0	0	0	0	0	19	0	0
CCCc1cc(=O)n2[nH]c(NCc3ccccc3F)nc2n1	0	0	0	0	0	0	-	-
CC(C)C[C@H](NC(=O)N1CCn2c1nc1ccccc12)C(=O)NCc1ccc2c(c1)OCO2	0	0	0	0	0	0	-	-
[O-][n+]1ccccc1SCc1ccccc1	0	0	0	0	0	19	0	0
CCOc1ccc(-c2nnc3n2N=C(c2ccc(OC)cc2)CS3)cc1	0	0	0	0	0	20	0	0
COc1cc2c(cc1OC)CN(C(=O)C(CCSC)NS(=O)(=O)c1ccc(C)cc1)CC2 (stereo not given)	0	0	0	0	0	20	0	0
CNc1ncnc2c1ncn2[C@@H]1O[C@H](CO)[C@@H](O)[C@H]1O	-	0	0	0	-	0	-	-
SMILES	PolyA inhibitor	V-ATPase pH	PKA-R2B activ	CR mimetic SO	JMJD2C inh	PKA-R1A act	R1A FP artifact	PKA-R1A act conf
Cc1cc(C)n2nc(SCC(=O)c3ccc[nH]3)nc2n1	0	0	0	0	0	22	0	0
COc1ccc(-c2noc(CCC(=O)NCCc3ccccc3)n2)cc1OC	0	0	0	0	0	19	0	0
O=C(O)c1ccc(-n2cccn2)c([N+](=O)[O-])c1	0	0	0	0	0	20	0	0
COc1ccccc1-c1csc(NC(=O)c2cc(-c3cccs3)nc3ccccc23)n1	0	0	0	0	0	23	0	0
C=C(C)[C@H]1CC=C(C)C(=O)C1	-	0	0	0	0	0	-	-
CS(=O)(=O)N1CCC(C(=O)NCc2ccc(F)cc2)CC1	0	0	0	0	0	0	-	-
CCC(C)NCC(=O)Nc1sc2c(c1C(N)=O)CCC2 (stereo not given)	0	0	0	0	0	0	-	-
Cn1c(SCC(=O)Nc2nnc(-c3ccccc3)o2)nnc1C1CC1	0	0	0	0	0	19	0	0
COc1ccccc1CCC(=O)OCC(=O)Nc1ccc(C(N)=O)cc1	0	0	0	0	0	0	-	-
O=C(O)CC(c1ccccc1)N1C(=O)c2ccccc2C1=O (stereo not given)	0	0	0	0	0	0	-	-
Cc1ccc2cn[nH]c2c1[N+](=O)[O-]	0	0	0	0	0	0	-	-
COc1ccc(C(=O)NCCS(=O)(=O)N2CCCCCC2)cc1	0	0	0	0	0	0	-	-
Cc1ccc(NC(=O)CN(C)C(=O)c2ccc(C(F)(F)F)cc2)cc1	0	0	0	0	0	0	-	-
COc1ccccc1C(=O)NC(CCSC)C(=O)NCc1ccccn1 (stereo not given)	0	0	0	0	0	0	-	-
CCOc1ccc(C2=Nn3c(nnc3-c3ccccc3OC)SC2)cc1	0	0	0	0	0	0	-	-
COC(=O)c1ccccc1NC(=O)C(=O)NCc1ccncc1	0	0	0	0	0	21	0	0
Cc1csc(NC(=O)[C@@H]2CCCN2C(=O)c2cccs2)n1	0	0	0	0	0	0	-	-
CN(CCOc1ccc(Cl)cc1)C(=O)c1ccccc1SCC(=O)N1CCCC1	-	0	0	0	0	21	0	0
CCOP(=O)(c1ccc(N(C)C)cc1)C(O)c1ccc(OC)cc1 (stereo not given)	0	0	0	0	0	0	-	-
COc1ccccc1C1C(C(N)=O)=C(C)Nc2nc(-c3ccccc3Cl)nn21 (stereo not given)	0	0	0	0	0	0	-	-
Cc1cc(F)ccc1NS(=O)(=O)c1c(C)nc2scc(C)n2c1=O	0	0	0	0	0	0	-	-

Assay outcomes: PubChem, several laboratories
